Assay results: PubChem BioAssay (NCI)
About 83,000 compounds went through this panel and 20% of them were active in at least one assay; those are over-represented in the sample as a whole.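 A percent growth of 40 corresponds to 60% growth inhibition; 0 means no net growth; -100 means all cells died. Active threshold: below 10.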 Values without a mark were called inactive. The source made the active and inactive calls.

system: SK-OV-3 ovarian; assay: NCI-60 one-dose screen, 48 h (100 = growth as untreated, 0 = no growth, -100 = all killed); conditions: 10 µM unless noted
Procedure: Growth inhibition of the SK-OV-3 human tumor cell line is measured as a screen for anti-cancer activity. Cells are grown in 96 well plates and exposed to the test compound for 48 hours. Compounds are tested at a single concentration, which is 10^-5 M for most compounds. The reported endpoint is percent growth (GI% or GIPRCNT), where numbers from 0 - 100% represent growth inhibition, and numbers from -100% - 0 represent cell death. For example, a value of 40 represents 60% growth inhibition. A value of 0 means no net growth occurred over the course of the experiment. A value of -40 indicates 40% of cells at the beginning of the experiment died by the end of the experiment. A value of -100 means all cells are dead at the end of the experiment.
NCI-60 Human Tumor Cell Lines Screen was performed using the standard one-dose NCI protocol, which is described in more detail at https://dtp.cancer.gov/discovery_development/nci-60/default.htm.
Compounds with GIPRCNT values below 10 were considered active. Activity score was based on GIPRCNT using the following formula: […]
Score is 0 for GIPRCNT values of 100 or above, 50 for GIPRCNT values of 0, and 100 for GIPRCNT values of -100.

Q: How did the growth turn out when N#CC1c2ccccc2C=CN1C(=O)c1ccc(N(CCCl)CCCl)cc1 (stereo not given) was run?
A: The growth was 97.3%.

Q: With CCOC(=O)/C=C(\C)Nc1ccc(N/C(C)=C/C(=O)OCC)c2c1Oc1ccccc1O2 as the compound, how does the growth read?
A: The growth was 107%.

Q: CC(=O)O[C@H]1CC[C@H]2[C@@H]3CC[C@H]4CC=C(C)C[C@]4(C)[C@H]3CC[C@]12C was tested. Which growth did it give?
A: The growth was 102%.

Q: For c1ccc([As]=[As]c2ccccc2)cc1 (stereo not given), which growth is on record?
A: The growth was 27.5%.

Q: How did the growth turn out when C[C@]12C[C@H](O)[C@H]3[C@@H](CCC4=CC(=O)CC[C@@]43C)[C@@H]1CC[C@@H]2O was run?
A: Its growth is 105%.

Q: Which growth does the source give for O=C1NC(=O)C(CN2C(=O)C3(c4ccccc42)[C@H](Cl)C(=O)N3c2ccccc2)C(=O)N1 (stereo not given in full) here?
A: The growth was 83.1%.

Q: Which growth does the source give for Nc1ccc(N)c2c1Oc1ccccc1O2 here?
A: Its growth is 94.6%.

Q: CC(=O)O[C@H]1CCC2C3CCC4=C/C(=N/O)CCC4(C)C3CCC21C (stereo not given in full) was tested. Which growth did it give?
A: The growth was 104%.

Q: For O=C(NCCNC(=O)c1ccc([As](O)O)cc1)c1ccc([As](O)O)cc1, which growth is on record?
A: Its growth is 104%.

Q: Which growth does the source give for CC1(C)N=C(N)N=C(N)N1c1ccc(CCCCc2ccc(S(=O)(=O)F)cc2)cc1 here?
A: The growth was 69.1%.

Q: How did the growth turn out when Oc1c(Br)cc(Br)cc1Br.[Cu+2] was run?
A: The growth was 94.3%.

Q: With CC1(C)N=C(N)N=C(N)N1c1ccc(CCC(=O)Nc2cccc(S(=O)(=O)F)c2)cc1 as the compound, how does the growth read?
A: Its growth is 101%.

Q: How did the growth turn out when COc1ccc(/C=C\c2cc(OC)c(OC)c(OC)c2)cc1N/C=C\C(=O)c1c[nH]c2ccccc12 was run?
A: The growth was 12.9%.

Q: With CCOCC1(CCc2ccccc2)C(=O)NC(=S)NC1=O as the compound, how does the growth read?
A: Its growth is 112%.

Q: With C/C(=N/OC(=O)N(C)C)c1ccc(Cl)cc1Cl as the compound, how does the growth read?
A: The growth was 94.6%.

Q: With CNC(=O)Oc1cccc(OC)c1 as the compound, how does the growth read?
A: The growth was 118%.

Q: C=CC(=O)NC(O)C(Cl)(Cl)Cl (stereo not given) was tested. Which growth did it give?
A: The growth was 98.2%.

Q: Which growth does the source give for CCCCN(CCCC)CC(O)c1ccccc1 (stereo not given) here?
A: The growth was 111%.

Q: With O=S(=O)(Cl)c1ccccc1 (tested in a mixture with another compound) as the compound, how does the growth read?
A: The growth was 102%.

Q: For CC(=O)[O][Hg][CH2]C1(C)COC(C)([CH2][Hg][O]C(C)=O)CO1 (stereo not given), which growth is on record?
A: The growth was 103%.

Q: For O=C(NCc1ccc([N+](=O)[O-])cc1)Nc1ccc(S(=O)(=O)F)cc1, which growth is on record?
A: Its growth is 94.9%.

Q: With n1nc(-c2nonc2-c2nn[nH]n2)n[nH]1 as the compound, how does the growth read?
A: The growth was 115%.

Q: How did the growth turn out when CCC1([N+](=O)[O-])COP(=O)(NCc2cccnc2)OC1 (stereo not given) was run?
A: Its growth is 94.4%.

Q: How did the growth turn out when O=[As]c1ccc(C(=O)c2ccc(Oc3ccccc3)cc2)cc1 (stereo not given) was run?
A: Its growth is -100% (active).

Q: How did the growth turn out when COc1cc(C2CC(=O)Nc3nc(N)[se]c32)cc(OC)c1OC (stereo not given) was run?
A: The growth was 101%.

Q: CC1(C)N=C(N)N=C(N)N1c1ccc(OCCCCOc2ccc(S(=O)(=O)F)cc2)c(Cl)c1 was tested. Which growth did it give?
A: Its growth is 43.3%.

Q: Which growth does the source give for O=C(O)c1[nH]c(=O)[nH]c(=O)c1F here?
A: Its growth is 112%.

Q: For CNC(=O)Oc1ccccc1, which growth is on record?
A: The growth was 108%.

Q: Oc1ccc(Br)cc1CN1CCN(Cc2ccc(Cl)cc2)CC1 was tested. Which growth did it give?
A: The growth was 101%.

Q: Which growth does the source give for CC(C)CCC1(CCO)C(=O)NC(=S)NC1=O here?
A: The growth was 108%.

Q: With C[CH2][Pb]([CH2]C)([CH2]C)[O]C(=O)COC as the compound, how does the growth read?
A: Its growth is -3.94% (active).

Q: Which growth does the source give for COc1ccc(CN2CCN(Cc3ccccc3)CC2)c(O)c1 here?
A: Its growth is 95.7%.

Q: For S=P(N1CCCCCC1)(N1CC1)N1CC1, which growth is on record?
A: Its growth is 93.9%.

Q: With Cc1cc(NC(=O)/C=C/c2ccc([N+](=O)[O-])cc2)ccc1S(=O)(=O)F as the compound, how does the growth read?
A: The growth was 99.9%.

Q: Which growth does the source give for O=[N+]([O-])c1ccccc1N1CCNCC1 here?
A: The growth was 96%.

Q: CC(=O)Oc1ccc(Cl)cc1 was tested. Which growth did it give?
A: The growth was 98.1%.

Q: How did the growth turn out when COc1ccc(OC)c(/C=C(/C)[N+](=O)[O-])c1 was run?
A: Its growth is 125%.

Q: O=S(=O)(F)c1ncnc2nc[nH]c12 was tested. Which growth did it give?
A: Its growth is 94.7%.

Q: Which growth does the source give for NC(=O)SCC(=O)Nc1ccc([As](=O)(O)O)cc1 here?
A: The growth was 135%.

Q: With O=C(c1cccs1)C1NO[N+]([O-])=C1c1cccs1 (stereo not given) as the compound, how does the growth read?
A: The growth was 118%.
